# Experimental data reported in PubChem BioAssay (Tox21).
# “And” between values parts separate entries of the source, which are not always exact repeats. Identical values can stand only once. Records with an inconclusive call do not appear. The source holds several records for some structures; these can differ, active in one and inactive in another. The source made the active and inactive calls. Calls follow the shape of the dose curve; as a rule, active = well fitted cell-killing curve with a large enough effect in the repeat runs; inconclusive = weak or mixed curves, or effect the other way; inactive = no such curve, though single readings can be large or run the other way.
# Test: qHTS assay for identifying genotoxic compounds that show differential cytotoxicity against isogenic chicken DT40 cell lines with known DNA damage response pathways - wild type cell line (AID 743012); also: nearly all actives have a fitted effect of over 60% in size
# Details: DT40 wild type chicken cells viability, CellTiter-Glo, 40 h; series mostly up to 68.4 µM; activity change, negative = cytotoxicity: at the top concentration
# Excerpt: U.S. Tox21 Program National Center for Advancing Translational Sciences [NCATS] NIH Chemical Genomics Center [NCGC] U.S. Environmental Protection Agency [EPA] National Institutes of Environmental Health Sciences [NIEHS] National Toxicology Program [NTP] U.S. Food and Drug Administration [FDA] Tox21 Assay Overview: DNA repair pathways play a critical role in cellular homeostasis by repairing DNA damage induced by endogenous processes and xenobiotics. Isogenic chicken DT40 cell lines deficient in different DNA repair pathways can be used to identify genotoxic compounds and aid in characterizing the nature of the DNA damage induced. Two DNA repair-deficient cell lines with disrupted genes, Rad54/Ku70 or Rev3, were used to screen the Tox21 10K compound library. Possible genotoxicity was based on the presence of a significant increase in cytotoxicity in one or more of the DNA repair-deficient cell lines compared to that observed in the parental DNA repair-proficient cell line. CellTiter Glo viability assay (Promega, Madison, WI) was used to measure cell viability in these cells after compound treatment. This assay includes the data from the wild type cell line.
# Tox21 Assay Protocol Summary: 300 DT40 wild type cells in 5 uL/well were dispensed into white, solid-bottom 1536-well plates using a Multidrop Combi (ThermoFisher Scientific, Waltham, MA) dispenser. After the assay plates were incubated at 37 C/5% CO2 for approximately 0.5 hour, 23 nL of compounds dissolved in DMSO, positive controls or DMSO only was transferred into the assay plate by a pintool work station (Kalypsys, San Diego, CA). The assay plates were incubated at 37 C/5% CO2 for 40 hours. After 5 uL per well of CellTiter-Glo reagent was added into each well of the assay plates, the plates were incubated for 30 min at room temperature and the luminescence intensity of the plates was measured using a ViewLux (PerkinElmer, Shelton, CT) plate reader.
# % is scaled to controls: 0 for no effect and ±100 for the full control effect; potency is read from the fitted curve at half-maximal effect.
SMILES,Potency,"activity change, negative = cytotoxicity"
O=S(=O)(O)C(F)(F)C(F)(F)C(F)(F)C(F)(F)C(F)(F)C(F)(F)C(F)(F)C(F)(F)F,inactive and 54.5 µM (active),–
CCCCC(C#N)(Cn1cncn1)c1ccc(Cl)cc1 (stereo not given),61.1 µM (active),–
Cc1ccc(N=CN(C)C=Nc2ccc(C)cc2C)c(C)c1,inactive and 30.6 µM (active),–
CCC(=O)Nc1ccc(Cl)c(Cl)c1,–,23.5% [at 95 µM] (inactive)
ClCc1ccccn1,inactive,–
CCCCCCCCCCCCCl,inactive,–
N#CCCCCC#N,inactive,–
Clc1ccccc1-c1nnc(-c2ccccc2Cl)nn1,–,0.573% (inactive)
CNC(=O)CSP(=S)(OC)OC,–,8.9% [at 95 µM] (inactive)
CC(C)(O)C#N,–,1.43% (inactive)
CCOP(=O)(OCC)OCC,inactive,–
Oc1ccc(Cl)cc1Cl,inactive,–
CCNCC,inactive,–
S=c1[nH]c2ccccc2[nH]1,–,7.44% (inactive)
N#CC(c1ccccc1)c1ccccc1,–,2.38% (inactive)
ClC(Cl)(Cl)Br,inactive,–
CCC/C=N/O,–,-1.94% (inactive)
CCOP(=S)(OCC)SCSC(C)(C)C,–,9.01% (inactive)
CNC(=O)Oc1cccc2c1OC(C)(C)C2,–,20.2% [at 95 µM] (inactive)
O=C(O)c1nn(Cc2ccc(Cl)cc2Cl)c2ccccc12,inactive,–

SMILES,Potency,"activity change, negative = cytotoxicity"
CSc1nc(NC(C)C)nc(NC(C)C)n1,–,10.6% (inactive)
O=[N+]([O-])c1ccc(Nc2ccccc2)cc1,15.4 µM (active),–
Clc1cccc(C(Cl)(Cl)Cl)n1,–,8.65% (inactive)
O=NN(c1ccccc1)c1ccccc1,–,1.54% (inactive)
OC(c1ccc(Cl)cc1)(c1cncnc1)c1ccccc1Cl (stereo not given),10.9 µM (active),–
N#Cc1nn(-c2c(Cl)cc(C(F)(F)F)cc2Cl)c(N)c1S(=O)C(F)(F)F (stereo not given),8.41 µM (active) and 2.75 µM (active),–
CC(O)CN(CC(C)O)CC(C)O (stereo not given),inactive,–
CC(C)(O)C(=O)Nc1ccc([N+](=O)[O-])c(C(F)(F)F)c1,55.6 µM (active) and 5.62 µM (active),–
COP(=S)(OC)SCn1nnc2ccccc2c1=O,43.3 µM (active),–
CC1(C)Cc2cccc(O)c2O1,inactive,–
CCOP(=O)(O)OCC (tested in a mixture with another compound),inactive and 96.1 nM (active),–
Oc1ccc(Cl)cc1Cc1ccccc1,21.1 µM (active) and 6.19 µM (active),–
NC(=O)CN1CCCC1=O,inactive,–
COP(=S)(OC)Oc1ccc(S(=O)(=O)N(C)C)cc1,19.3 µM (active),–
Clc1ccc(C(Cl)(Cl)Cl)cc1,–,3.31% (inactive)
CC1CC(=O)O1 (stereo not given),inactive,–
[Cl-].[Cl-].[Cl-].[Fe+3],inactive,–
CCOP(=S)(OCC)OP(=S)(OCC)OCC,–,1.61% (inactive)
CNC(=S)S,inactive,–
CCCCCCCC[N+](C)(CCCCCCCC)CCCCCCCC,768 nM (active) and 433 nM (active) and 306 nM (active),–
